Measured values from ChEMBL document CHEMBL1961873, “Compounds: GSK PKIS; Assays: Nanosyn kinase panel” (2012).

Assays:
[1] = target: T1, 3-phosphoinositide-dependent protein kinase 1 (Homo sapiens) (UniProt O15530); details: at 0.1 µM;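 further: values are mean inhibition of PDK1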
T1 sequence (whole entry): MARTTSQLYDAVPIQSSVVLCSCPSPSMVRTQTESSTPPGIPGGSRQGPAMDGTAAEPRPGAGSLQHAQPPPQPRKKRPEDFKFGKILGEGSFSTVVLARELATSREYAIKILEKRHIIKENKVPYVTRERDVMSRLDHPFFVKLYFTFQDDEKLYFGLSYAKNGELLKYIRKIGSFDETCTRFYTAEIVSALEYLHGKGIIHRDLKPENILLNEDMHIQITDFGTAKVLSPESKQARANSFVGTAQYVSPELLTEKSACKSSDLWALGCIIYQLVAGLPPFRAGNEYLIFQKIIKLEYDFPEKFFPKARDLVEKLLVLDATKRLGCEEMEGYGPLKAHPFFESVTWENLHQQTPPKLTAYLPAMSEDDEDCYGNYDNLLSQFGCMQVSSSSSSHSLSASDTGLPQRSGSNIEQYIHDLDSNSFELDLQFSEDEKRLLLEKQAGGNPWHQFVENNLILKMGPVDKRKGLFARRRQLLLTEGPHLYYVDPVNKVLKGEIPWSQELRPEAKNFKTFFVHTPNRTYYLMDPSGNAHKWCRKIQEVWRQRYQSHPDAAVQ

[2] = target: cAMP-dependent protein kinase catalytic subunit alpha (Homo sapiens) (UniProt P17612); details: at 0.1 µM
[3] = target: cAMP-dependent protein kinase catalytic subunit alpha (Homo sapiens) (UniProt P17612); details: at 1 µM
[4] = target: Protein kinase C alpha type (Homo sapiens) (UniProt P17252); details: at 0.1 µM
[5] = target: Protein kinase C alpha type (Homo sapiens) (UniProt P17252); details: at 1 µM
[6] = target: Protein kinase C beta type (Homo sapiens) (UniProt P05771); details: at 0.1 µM
[7] = target: Protein kinase C beta type (Homo sapiens) (UniProt P05771); details: at 1 µM
[8] = target: Protein kinase C eta type (Homo sapiens) (UniProt P24723); details: at 0.1 µM
[9] = target: Protein kinase C eta type (Homo sapiens) (UniProt P24723); details: at 1 µM
[10] = target: Protein kinase C gamma type (Homo sapiens) (UniProt P05129); details: at 0.1 µM;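 further: values are mean percent inhibition of PKC gamma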

Sequence of Protein kinase C beta type (Homo sapiens) (P05771 2-671 limits assumed): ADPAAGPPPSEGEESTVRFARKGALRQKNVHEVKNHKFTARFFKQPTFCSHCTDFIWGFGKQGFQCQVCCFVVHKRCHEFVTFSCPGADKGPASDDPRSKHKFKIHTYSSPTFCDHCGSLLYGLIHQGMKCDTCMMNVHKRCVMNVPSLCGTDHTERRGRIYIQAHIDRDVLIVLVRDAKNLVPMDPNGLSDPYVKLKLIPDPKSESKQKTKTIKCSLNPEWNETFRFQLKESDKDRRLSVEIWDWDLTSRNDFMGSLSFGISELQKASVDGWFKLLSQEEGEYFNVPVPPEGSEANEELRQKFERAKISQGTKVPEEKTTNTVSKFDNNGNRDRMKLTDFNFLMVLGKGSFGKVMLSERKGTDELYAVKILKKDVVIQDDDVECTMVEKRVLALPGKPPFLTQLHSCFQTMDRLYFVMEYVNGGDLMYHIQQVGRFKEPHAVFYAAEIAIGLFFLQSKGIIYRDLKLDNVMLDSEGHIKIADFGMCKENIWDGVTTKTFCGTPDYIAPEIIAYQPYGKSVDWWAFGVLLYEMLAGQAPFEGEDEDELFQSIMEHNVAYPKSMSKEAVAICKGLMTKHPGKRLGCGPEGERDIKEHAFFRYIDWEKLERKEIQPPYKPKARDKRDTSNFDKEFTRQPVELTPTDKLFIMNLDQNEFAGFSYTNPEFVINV
Sequence of Protein kinase C eta type (Homo sapiens) (P24723 whole entry): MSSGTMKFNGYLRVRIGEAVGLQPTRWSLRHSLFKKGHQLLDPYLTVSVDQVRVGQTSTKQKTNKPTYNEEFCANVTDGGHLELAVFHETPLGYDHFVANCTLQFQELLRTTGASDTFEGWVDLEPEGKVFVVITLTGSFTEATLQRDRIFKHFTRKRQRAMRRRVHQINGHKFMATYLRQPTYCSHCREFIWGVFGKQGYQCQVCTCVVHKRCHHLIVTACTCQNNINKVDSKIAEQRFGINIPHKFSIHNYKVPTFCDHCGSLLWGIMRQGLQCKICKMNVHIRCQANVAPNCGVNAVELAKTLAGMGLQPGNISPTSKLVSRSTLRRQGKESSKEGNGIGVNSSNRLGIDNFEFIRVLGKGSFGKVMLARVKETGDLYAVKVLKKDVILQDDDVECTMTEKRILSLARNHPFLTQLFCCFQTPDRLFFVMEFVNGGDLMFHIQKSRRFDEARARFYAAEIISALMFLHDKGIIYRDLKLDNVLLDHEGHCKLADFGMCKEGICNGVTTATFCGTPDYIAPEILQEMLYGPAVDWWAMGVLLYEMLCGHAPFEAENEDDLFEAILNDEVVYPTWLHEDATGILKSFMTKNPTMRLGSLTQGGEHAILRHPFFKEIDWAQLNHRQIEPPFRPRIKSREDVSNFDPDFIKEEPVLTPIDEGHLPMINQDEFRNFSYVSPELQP

Structure (SMILES) | inhibition [1] | inhibition [2] | inhibition [3] | inhibition [4] | inhibition [5] | inhibition [6] | inhibition [7] | inhibition [8] | inhibition [9] | inhibition [10]
O=C1Nc2ccccc2/C1=C/Nc1ccc(-n2cncn2)cc1 | 2.38% | 1.48% | 4.31% | 0.43% | 1.82% | 0.83% | 2.25% | 8.55% | 5.57% | 0.54%
CCc1ccc(Oc2nccc(-c3c(-c4ccc(F)cc4)ncn3C3CCNCC3)n2)cc1 | 1.58% | 25.9% | 75% | 0.98% | 7.86% | 3.94% | 14.9% | 7.26% | 5.32% | -0.16%
COc1cc(Nc2ncc(-c3ccccc3)o2)cc(OC)c1OC | -0.87% | -0.33% | -0.26% | -0.31% | 1.1% | -1.34% | 2.43% | -0.81% | -4.38% | -1%
CN(C)CCOc1ccc(-c2cc(-c3ccc4c(c3)CCC4=NO)c(-c3ccncc3)o2)cc1 | 0.51% | 2.75% | 21% | -0.04% | 1.32% | -1.02% | 4.4% | 0.38% | -1.11% | 0.61%
COc1cc(Nc2ncc3c(C)nc(-c4cccc(Oc5ccccc5)c4)n3n2)cc(OC)c1OC | 3.74% | 0.88% | -0.04% | 0.01% | 0.77% | -0.46% | -0.16% | 4.9% | -1.37% | 0.97%
Cc1nnc(-c2ccc(C)c(-c3ccc(C(=O)NCc4ccc(Cl)cc4)cc3)c2)o1 | 1.14% | -1.01% | 0.62% | -3.05% | -1.62% | 0.85% | 0.84% | 6.52% | 7.5% | 2.61%
COc1cc(N2CCN(C(C)C)CC2)ccc1Nc1nc(Nc2ccc(F)cc2C(=O)NC[C@@H](O)CO)c2cc[nH]c2n1 | -0.19% | -1.57% | 0.73% | -2.86% | -2.46% | 1.6% | 4.35% | 4.05% | 7.17% | -2.06%
c1ccc(Oc2ccc(Nc3ncc(-c4ccccc4)o3)cc2)cc1 | 3.8% | 1.26% | 5.43% | 1.03% | 1.47% | 1.14% | 0.76% | -1.38% | -0.47% | 1.13%
O=C(NCC1CC1)c1ccc(-c2cccc(C(=O)NC3CC3)c2)cc1 | 0.6% | 0.93% | 0.36% | 1.02% | 0.96% | -0.06% | -2% | 3.93% | -1.4% | 4.6%
CS(=O)(=O)CCNCc1ccc(-c2ccc3ncnc(Nc4ccc(OCc5ccccc5)c(Br)c4)c3c2)o1 | 2.06% | -1.58% | -1.94% | -3.83% | -2.95% | 0.95% | -0.59% | 5.37% | 5.42% | 0.5%
COc1ccc2cc(-c3c(-c4ccncc4)nc(-c4ccc(S(C)(=O)=O)cc4C)n3C)ccc2c1 | 0.71% | 8.44% | 29.8% | 1.11% | 6.73% | 2.3% | 14.5% | 7.27% | 7.65% | 2.09%
CCS(=O)(=O)c1ccc(OC)c(Nc2ncc(-c3ccccc3Cl)o2)c1 | 4.14% | 1.17% | 1.75% | 0.48% | 1.87% | 0.67% | 0.07% | 0.14% | 0.6% | -2.72%
Fc1ccc(-c2nc3n(c2-c2ccncc2)CCS3)cc1 | 1.88% | -0.98% | 0.45% | -2.53% | -1.43% | 0.64% | 9.28% | 4.25% | 4.84% | 2.76%
NC(=O)Cc1ccccc1Oc1nccc(-c2c(-c3ccc(F)cc3)ncn2C2CCNCC2)n1 | 1.03% | 1.37% | 0.93% | 0.35% | 1.51% | -0.44% | 3.18% | 3.28% | 0.22% | 4.12%
NS(=O)(=O)c1ccc(Nc2cc(-c3ccc(O)c(F)c3)n[nH]2)cc1 | -2.08% | -2.2% | -0.83% | -0.97% | 0.4% | -0.01% | 0.79% | -3.29% | -5.2% | -3.75%
CNC(=O)c1cncc(/C=C/c2c(C)cccc2C)c1 | 2.19% | -2.91% | -3.45% | -2.57% | -1.89% | 1.56% | -0.29% | 3.75% | 1.62% | -0.51%
COc1cc2ncn(-c3cc(OCc4cccs4)c(C(N)=O)s3)c2cc1OC | 3.07% | -0.85% | -2.23% | -2.88% | -2.59% | 5.39% | 8.77% | 4.49% | 4.09% | 4.75%

Structure (SMILES) | inhibition [1] | inhibition [2] | inhibition [3] | inhibition [4] | inhibition [5] | inhibition [6] | inhibition [7] | inhibition [8] | inhibition [9] | inhibition [10]
O=C(Nc1n[nH]c2nc(-c3ccc(O)cc3)c(Br)cc12)C1CC1 | 5.57% | 2.91% | 5.49% | 5.38% | 36.9% | 6.11% | 36.5% | 6.81% | 12.9% | 12.7%
C/C(Nc1ccc(S(N)(=O)=O)cc1)=C1/C(=O)Nc2ccccc21 | 6.52% | -1.19% | 2.61% | 0.02% | 0.38% | -0.26% | 1.85% | -1.23% | -1.17% | -3.82%
O=C(Nc1n[nH]c2cc(-c3ccccc3)ccc12)C1CC1 | 1.51% | 1.89% | 2.35% | 0.99% | 1.87% | -0.78% | 4.47% | 2.72% | 2.77% | 1.69%
CCS(=O)(=O)c1ccc(OC)c(Nc2ncc(-c3cccc(-c4ccccc4F)c3)o2)c1 | 9.34% | 0.57% | 1.3% | 1.13% | 1.66% | 0.49% | 0.3% | -1.89% | -1.48% | 0.64%
O=C1NC(=O)C(c2cccc(Cl)c2)=C1Nc1ccc(Cl)c(C(=O)O)c1 | 1.28% | 2.1% | 1.05% | 0.36% | 0.21% | 0.61% | 1.11% | 3.84% | 8.96% | 4.02%
COc1cc2ncn(-c3cc(OCc4ccccc4C(F)(F)F)c(C(C)=O)s3)c2cc1OC | 0.15% | 1.04% | 1.7% | -0.12% | 0.82% | 1.02% | 0.44% | 3.8% | 3.47% | -0.98%
CN(C)CCCNc1nccc(-c2c(-c3ccc(F)cc3)nn3cc(C(F)(F)F)ccc23)n1 | 2.53% | -2.76% | -2.98% | -2.9% | -2.14% | 2.22% | 0.97% | 6.55% | 0.14% | 1.19%
NS(=O)(=O)c1ccc(N/N=C2\C(=O)Nc3ccc(-c4cnco4)cc32)cc1 | 2.95% | -3.28% | -2.27% | -4.06% | -1.84% | 1.26% | 0.36% | 3.38% | 1.24% | -1.13%
c1ccc(-c2n[nH]cc2-c2ccnc(-c3ccc(OCCN4CCOCC4)cc3)c2)nc1 | 1.56% | 7.85% | 3.77% | 2.22% | 1.97% | 5.36% | 3.85% | -2.82% | -2.18% | 3.17%
Cc1ccc(C(=O)NC(C)C)cc1-c1ccc(C(=O)NCC2CC2)cc1 | -3.15% | -2.08% | -1.32% | -0.49% | 0.46% | -0.62% | -0.82% | -2.29% | -3.07% | -0.67%
N#Cc1ccc(Oc2nccc(-c3c(-c4ccc(F)cc4)ncn3C3CCNCC3)n2)cc1 | 8.47% | 2.63% | 5.75% | 0.69% | 2.61% | 1.45% | 2.93% | 6.05% | 5.43% | 1.87%
CCc1cccc(CC)c1/C=C/c1cncc(C(=O)NC)c1 | 0.34% | 1.89% | 1.06% | 1.01% | 3.13% | 0.31% | 0.32% | 1.99% | -0.26% | 1.06%
CCc1nccc2c1nc(-c1nonc1N)n2CC | 0.73% | 1.21% | 4.19% | 1.25% | 2.71% | 2.42% | 20% | 4.76% | 21.1% | -1.83%
COc1ccc2cc(-c3c(-c4ccncc4)nc(-c4ccc([S+](C)[O-])cc4C)n3C)ccc2c1 (stereo not given) | 0.48% | 2.01% | 21.8% | 0.33% | 1.35% | 2.04% | 13% | 0.16% | 0.69% | -0.82%
COc1cc2ncn(-c3cc(OCCc4ccccc4)c(C(N)=O)s3)c2cc1OC | 1.29% | 1.37% | -1.08% | 0.95% | 1.14% | 0.05% | -0.8% | -1.3% | 0.58% | 1.89%
O=C(Nc1ccc(Oc2ccc3[nH]c(NC(=O)c4ccccc4)nc3c2)cc1)Nc1cc(C(F)(F)F)ccc1F | 1.16% | 1.01% | 1.45% | 0.3% | 1.8% | 0.29% | 3.18% | 1.1% | 4.58% | 3.6%
CN1CCN(CCCNc2nc3ccc(Oc4ccc(NC(=O)Nc5cc(C(F)(F)F)ccc5F)cc4)cc3[nH]2)CC1 | 2.91% | -1.46% | -0.98% | -2.39% | -1.52% | 2.13% | 1.42% | 1.27% | 1.68% | 1.25%
